Screening data deposited in PubChem BioAssay by several laboratories.
Hits are enriched below; roughly 4.1% of the tested compounds scored in any of these assays.
hgDAF-12 ag: agonists of H. glycines DAF-12 nuclear receptor. HEK293 GAL4-hgDAF12 UAS-luciferase reporter, agonist luminescence; normalized to butyrate control. activation, % at 6.8 µM. 1.8% of 370,000 active. AID 687014;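 active means activation above a cutoff set at the mean of all screened compounds plus 3 SD, cut at about 10% in these data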
PolyA inhibitor: blocks polyadenylation in yeast reporter cells | S. cerevisiae SKY197-pL101 polyadenylation reporter, beta-gal luminescence; efflux-impaired pdr1/pdr3 knockout yeast; score 100 = 6 SD above DMSO | activity score, % at 12 µM | 0.02% of 300,000 active | AID 1875;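 active means lowest replicate activity score at least 50, where 100 means six control SD above control mean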;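 further: yeast exposed to compound for 9 h at 30 °C; higher score means more reporter readthrough which indicates perturbed polyadenylation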
hcDAF-12 act: H. contortus DAF-12 activation, primary screen; activation, % at 6.8 µM; HEK293 hcDAF-12 lit1-tk-luc reporter, luminescence; 0% DMSO, 100% Δ7-dafachronic acid; AID 652067; 1.4% of 370,000 active;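 active means activation above the mean of all tested compounds plus 3 SD, cut at about 5.5% in these data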
ssDAF-12 act: S. stercoralis DAF-12 activation, primary screen | HEK293 ssDAF-12/GRIP1 lit1-tk-luc reporter, luminescence; % of 3 µM dafachronic acid response | activation, % at 6.8 µM | 1% of 370,000 active | AID 652126;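 active means activation above the mean over all tested compounds plus 3 SD, cut at about 0.9% in these data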
DAX1 inh-1: blocks DAX1 repression of SF-1 activated StAR promoter; HEK293T StAR-luciferase reporter, SF-1/DAX-1 repression relief; AID 652010; 1.1% of 370,000 active; inhibition, % at 6.8 µM;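 active means inhibition above the mean over all tested compounds plus 3 SD, cut at about 3.6% in these data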;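 further: higher inhibition means more luminescence from relief of DAX-1 repression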
DAX1 inh-2: inhibits human nuclear receptor DAX1 | P51843 | HEK293 Gal4-DAX1 luciferase reporter, luminescence | inhibition, % at 6.75 µM | 0.99% of 340,000 active | AID 504766;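 active means inhibition above the mean over all tested compounds plus 3 SD, cut at about 4.2% in these data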;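 further: inhibition shows as a rise in luminescence from relieved DAX1 repression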
Target sequence (P51843 207-470 limits assumed): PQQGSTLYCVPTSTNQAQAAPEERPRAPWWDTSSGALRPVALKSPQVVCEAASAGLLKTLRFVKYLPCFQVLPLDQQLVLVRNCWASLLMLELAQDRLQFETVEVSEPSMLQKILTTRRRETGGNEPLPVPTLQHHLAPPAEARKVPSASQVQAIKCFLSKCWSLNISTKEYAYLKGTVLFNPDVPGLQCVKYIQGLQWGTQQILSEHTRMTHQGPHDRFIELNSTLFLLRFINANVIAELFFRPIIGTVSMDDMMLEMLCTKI
DAX1 inh confirm: confirmation of human DAX1 (NR0B1) inhibitors; shares compounds with DAX1 inh-1; AID 652134; 87% of 2,400 active; HEK293T StAR-promoter luciferase reporter, SF-1/DAX-1 repression; inhibition, % at 6.8 µM;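 active means inhibition above the average of every tested compound plus 3 SD, cut at about 3.8% in these data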;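 further: active compounds raise luminescence by relieving repression of the StAR reporter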
SF1 AF2mut Luc: nonselective inhibitor or artifact in SF-1 mutant DAX1 counter-screen. shares compounds with DAX1 inh-1. HEK293 StAR-luciferase, SF-1 AF2 mutant, luminescence. inhibition, % at 6.8 µM. 78% of 2,400 active. AID 652136;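 active means inhibition above the mean of all tested compounds plus 3 SD, cut at about 3% in these data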
LXRb hcDAF ctr: counter-screen for hcDAF-12 agonists: agonists of human LXR-beta | activation, % at 6.8 µM | 3,400 tested, under 10 active | HEK293 Gal4-LXR tk-luc reporter, luminescence, 24 h; normalized: DMSO 0%, positive control 100% | shares compounds with hcDAF-12 act;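 active means mean percent activation of the reporter above a cutoff set as the average over tested compounds plus their standard deviation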
hcDAF12 ag: hcDAF-12 agonism, confirmation assay. shares compounds with hcDAF-12 act. HEK293 hcDAF-12 lit1-tk-luc reporter, luminescence; % of Δ7-dafachronic acid response. activation, % at 6.8 µM. 61% of 3,400 active. AID 743032;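 active means mean activation across triplicate tests above the threshold derived from the earlier primary screen, cut at about 5.5% in these data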
hgDAF12 conf: confirmation of H. glycines DAF-12 agonists; HEK293 GAL4-hgDAF12 luciferase reporter, agonist mode; percent of butyrate response; 80% of 3,300 active; activation, % at 6.8 µM; shares compounds with hgDAF-12 ag; AID 743050;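 active means mean activation over triplicate wells above the hit cutoff derived from the earlier primary screen, cut at about 11% in these data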
LXRb DAF12 ctr: counter-screen for DAF-12 agonists: agonists of human LXR-beta; shares compounds with hgDAF-12 ag; HEK293 Gal4-LXR luciferase reporter, 24 h; 3,300 tested, under 10 active; activation, % at 6.8 µM;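 active means mean activation of the triplicate above a set limit carried over from the primary screen, none filed active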
Each line names hits and unclear results; the compound was inactive in the other large screens (follow-up assays come after a bar, where shown).

CC(C)c1ccc(NC(=O)c2csnn2)cc1	hgDAF-12 ag 13, ssDAF-12 act 1.1, DAX1 inh-1 4.7 | DAX1 inh confirm 12 | SF1 AF2mut Luc 6.6 | hgDAF12 conf 13 | LXRb DAF12 ctr inactive
CCOC(=O)N1CCN(C(=O)C[C@H]2C[C@@]3(C(=O)OC)C(=C[C@H](C(C)C)O[C@@H]3C3CC3)N(Cc3ccc(Cl)cc3Cl)C2=O)CC1	none (no result: PolyA inhibitor, DAX1 inh-2)
CCC(CO)Nc1ccn2nc(-c3ccccc3)cc2n1 (centres undefined)	hgDAF-12 ag 18, DAX1 inh-1 9.5 (no result: PolyA inhibitor, DAX1 inh-2) | DAX1 inh confirm 8.9 | SF1 AF2mut Luc 7.2 | hgDAF12 conf 16 | LXRb DAF12 ctr inactive
OC(c1ccc(F)cc1)c1nc(-c2cnc3ccccc3c2)cs1 (centres undefined)	hgDAF-12 ag 16, hcDAF-12 act 6.6, DAX1 inh-1 5.1 (no result: PolyA inhibitor, DAX1 inh-2) | DAX1 inh confirm 11 | SF1 AF2mut Luc 8.1 | LXRb hcDAF ctr inactive | hcDAF12 ag 7.9 | hgDAF12 conf 19 | LXRb DAF12 ctr inactive
COc1ccccc1NC(=O)CSc1nnc(-c2ccc(C)cc2)o1	hgDAF-12 ag 14, DAX1 inh-1 6.3 | DAX1 inh confirm 15 | SF1 AF2mut Luc 8.3 | hgDAF12 conf 17 | LXRb DAF12 ctr inactive
Cc1ccc2nc(-c3ccc(NC(=O)CCN4C(=O)c5ccccc5C4=O)cc3)sc2c1	hgDAF-12 ag 17, hcDAF-12 act 8.7, ssDAF-12 act 0.9, DAX1 inh-1 5.9 | DAX1 inh confirm 15 | SF1 AF2mut Luc 4.5 | LXRb hcDAF ctr inactive | hcDAF12 ag 8.3 | hgDAF12 conf 21 | LXRb DAF12 ctr inactive
Nc1[nH]c(C(=O)c2ccccc2)c(-c2ccc(O)cc2)c1C(=O)NCCc1c[nH]c2ccccc12	none (no result: PolyA inhibitor, DAX1 inh-1, DAX1 inh-2)
CC1=C(C(=O)OC(C)(C)C)C(c2ccco2)C(C#N)=C(N)O1 (centres undefined)	none
Cc1c(N)ccc(-n2nc3ccccc3n2)c1C	none (no result: DAX1 inh-2)
CC(C)(C)OC(=O)N1CCC(N[C@@H](Cc2c[nH]c3ccccc23)C(=O)NCC(c2ccccc2)c2ccccc2)(C(=O)NC2CCCCC2)CC1	none (no result: PolyA inhibitor, DAX1 inh-1, DAX1 inh-2)
COc1ccc2ccccc2c1/C=N/Nc1ccc(Cl)c(C(=O)O)c1	none
Cc1ccc2nc(-c3ccc(NC(=O)CSCC(=O)O)cc3)sc2c1	hgDAF-12 ag 24, hcDAF-12 act 7.0, DAX1 inh-1 4.8 | DAX1 inh confirm 15 | SF1 AF2mut Luc 8.8 | LXRb hcDAF ctr inactive | hcDAF12 ag 5.8 | hgDAF12 conf 18 | LXRb DAF12 ctr inactive
CS(=O)(=O)N1CCC(C(=O)NCC2COc3ccccc3O2)CC1 (centres undefined)	none (no result: PolyA inhibitor, DAX1 inh-2)
COc1ccccc1NS(=O)(=O)c1cc(C(=O)NCC(c2cccs2)N2CCOCC2)ccc1C (centres undefined)	none
CSc1ccc(/C=N/NC(=O)c2sccc2C)cc1	hgDAF-12 ag 16, hcDAF-12 act 7.1, ssDAF-12 act 1.7, DAX1 inh-1 5.8 | DAX1 inh confirm 16 | SF1 AF2mut Luc 7.9 | LXRb hcDAF ctr inactive | hcDAF12 ag 6.6 | hgDAF12 conf 24 | LXRb DAF12 ctr inactive
